Data published in the supplement of paper PMC13380429.

What was measured:
[1] = system: Vero E6 infected with SARS-CoV-2; test: morphology score (similarity to uninfected cells); higher = more like uninfected cells; settings: 24 h
[2] = system: Vero E6 infected with SARS-CoV-2; test: SARS-CoV-2 infection rate relative to infected DMSO; higher = more infection, active = 60 or less; settings: 24 h

| Compound | morphology score [1] | SARS-CoV-2 infection rate [2] |
| --- | --- | --- |
| CC(C[N+](C)(C)C)OC(N)=O (configuration not stated) [bethanechol] (10 µM) | 0.0417 | 106% (inactive) |
| CN(C)CCOC(c1ccc(Cl)cc1)c1ccccn1 (configuration not stated) [carbinoxamine] (10 µM) | 0.075 | 96% (inactive) |
| O=c1cc(N2CCOCC2)oc2c(-c3ccccc3)cccc12 (0.833333 µM) | 0.266 | 98.5% (inactive) |
| CCCCNc1ncc2c(-c3ccc(CN4CCN(C)CC4)cc3)cn([C@H]3CC[C@H](O)CC3)c2n1 (10 µM) | -0.164 | 119% (inactive) |
| O=C(NCc1ccc(Oc2ccccc2)cc1)c1nc(-c2cc(Br)c(O)c(Br)c2)no1 (0.833333 µM) | 0.0493 | 100% (inactive) |
| CCOC(=O)N1CSC[C@H]1C(=O)O [telmesteine] (10 µM) | 0.00511 | 99.5% (inactive) |
| C[C@@H]1CC[C@@]2(OC1)O[C@H]1C[C@H]3[C@@H]4CC=C5C[C@@H](O)CC[C@]5(C)[C@H]4CC[C@]3(C)[C@H]1[C@@H]2C [diosgenin] (10 µM) | 0.114 | 106% (inactive) |
| Cc1cccc(-c2n[nH]cc2-c2ccc3ncccc3n2)n1 [repsox] (10 µM) | 0.188 | 97% (inactive) |
| COc1ccc(CN2CCN(C(c3ccc(F)cc3)c3ccc(F)cc3)CC2)c(OC)c1OC [lomerizine] (10 µM) | 0.0043 | 108% (inactive) |
| CN(C)C(=O)C(=O)c1cn(C)c2cc(Cl)c(C(=O)N3CCC(Cc4ccc(F)cc4)CC3)cc12 (10 µM) | 0.323 | 82% (inactive) |
| CC(=O)NCC(=O)N1[C@@H]2CC[C@H]1c1ccc(Nc3ncc(C(F)(F)F)c(NC4CCC4)n3)cc12 (0.833333 µM) | -0.071 | 124% (inactive) |
| Nc1nc(Cl)nc2c1ncn2[C@@H]1O[C@H](CO)[C@@H](O)[C@H]1O [2-chloroadenosine] (10 µM) | -0.0246 | 105% (inactive) |
| NNC(=O)c1ccncc1 [isoniazid] (10 µM) | -0.115 | 111% (inactive) |
| C=CC(=O)Nc1cccc(Nc2nc(Nc3ccc(N4CCN(C(C)=O)CC4)cc3OC)ncc2C(F)(F)F)c1 [rociletinib] (10 µM) | -0.408 | 106% (inactive) |
| COc1cccc(-c2cc(F)ccc2[C@H]2Cc3nc(N)nc(C)c3C(=O)N2)n1 (0.833333 µM) | 0.125 | 99% (inactive) |
| O=c1[nH]c2ccccc2n1CCCN1CCC(n2c(=O)[nH]c3cc(Cl)ccc32)CC1 [domperidone] (10 µM) | 0.00154 | 110% (inactive) |

| Compound | morphology score [1] | SARS-CoV-2 infection rate [2] |
| --- | --- | --- |
| CCn1cc(-c2ccnc3[nH]c(-c4cccc(CN(C)C)c4)cc23)c(-c2ccc(NC(=O)N(C)C)cc2)n1 (0.833333 µM) | -0.185 | 106% (inactive) |
| OC[C@@H](O)[C@@H](O)CO [erythritol] (10 µM) | 0.135 | 87.5% (inactive) |
| CCCn1c(=O)c2nc(C34CC5CC(CC3C5)C4)[nH]c2n(CCC)c1=O (10 µM) | 0.134 | 94% (inactive) |
| CC1CC(OC(=O)C(O)c2ccccc2)CC(C)(C)N1C (configuration not stated) [eucatropine] (10 µM) | -0.104 | 115% (inactive) |
| C[N+](C)(C)CCCCCCCCCC[N+](C)(C)C [decamethonium] (10 µM) | 0.0864 | 108% (inactive) |
| COC(=O)[C@H](CC(C)C)NC(=O)c1ccc(NC[C@@H](N)CS)cc1-c1cccc2ccccc12 (10 µM) | -0.445 | 115% (inactive) |
| COc1ccc(-c2c(C)c(C(=O)NN3CCCCC3)nn2-c2ccc(Cl)cc2Cl)cc1 (10 µM) | 0.154 | 86% (inactive) |
| CCOC(=O)[N-]c1c[n+](N2CCOCC2)no1 [molsidomine] (10 µM) | 0.0533 | 102% (inactive) |
| COc1cc2c(Oc3ccc4[nH]c(C)cc4c3F)ccnc2cc1OCC1(N)CC1 [anlotinib] (10 µM) | -0.207 | 100% (inactive) |
| Cc1ccc2c(c1)[C@]13CCCC[C@@H]1[C@H](C2)N(C)CC3 [dimemorfan] (10 µM) | 0.368 | 92.5% (inactive) |
| CCOC(=S)SSC(=S)OCC [dixanthogen] (10 µM) | -0.0377 | 106% (inactive) |
| CC[C@]12CCCN3CCc4c(n(c5ccccc45)C(=O)C1)[C@@H]32 [vinburnine] (10 µM) | -0.0662 | 99.5% (inactive) |
| Cc1cc(O)cc2c1O[C@](C)(CCC[C@H](C)CCC[C@H](C)CCCC(C)C)CC2 [D-delta-tocopherol] (10 µM) | -0.14 | 112% (inactive) |
| CCc1cccc(CC)c1NC(=O)c1nn(C)c2c1CCc1cnc(Nc3ccc(C(=O)NC4CCN(C)CC4)cc3OC(F)(F)F)nc1-2 (10 µM) | -0.0668 | 111% (inactive) |
| CCCc1ncc(C[n+]2ccccc2C)c(N)n1 [amprolium] (10 µM) | -0.0897 | 104% (inactive) |
